Conditions in all cases: mRNA level, 48 h; actives raise or lower the signal
Read-out in experiment [1]: Intercellular Adhesion Molecule 1 (ICAM1), ICAM1 (gene 3383)
Description: LTEA_HepaRG_ICAM1: Life Technologies and Expression Analysis (LTEA) Assay for Intercellular Adhesion Molecule 1 (ICAM1) using HepaRG (AID 2283507). The essentials: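 HepaRG, 48 h exposure, 8-pt half-log series from 100 uM, 0.5% DMSO vehicle, duplicates. Readout: TaqMan qRT-PCR mRNA, housekeeping-normalized (ACTB/GAPDH/POLR2A). Bidirectional curve fit vs DMSO baseline.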

Read-out in experiment [2]: Insulin-like growth factor-binding protein 1 (IGFBP1), IGFBP1 (gene 3484)
As to the kind of experiment: LTEA_HepaRG_IGFBP1: Life Technologies and Expression Analysis (LTEA) Assay for Insulin-like growth factor-binding protein 1 (IGFBP1) using HepaRG (AID 2283508). Summed up:
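qRT-PCR mRNA read-out (TaqMan, Fluidigm array), normalised to three housekeeping genes; HepaRG cells, 48 h exposure, 8-pt half-log series from 100 uM, 0.5% DMSO vehicle; bidirectional curve fit vs DMSO baseline.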

Read-out in experiment [3]: Interleukin 6 (IL6), IL6 (gene 3569)
As to the kind of experiment: LTEA_HepaRG_IL6: Life Technologies and Expression Analysis (LTEA) Assay for Interleukin 6 (IL6) using HepaRG (AID 2283509). Summed up: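 qRT-PCR read-out of IL6 transcript, normalized to three housekeeping genes, after 48 h chemical exposure of HepaRG cells; 8-point half-log series, top 100 uM, 0.5% DMSO vehicle. Bidirectional curve fitting against DMSO baseline.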

Read-out in experiment [4]: Interleukin 6 Receptor (IL6R), IL6R (gene 3570)
Description: LTEA_HepaRG_IL6R: Life Technologies and Expression Analysis (LTEA) Assay for Interleukin 6 Receptor (IL6R) using HepaRG (AID 2283510).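 On AC50: differentiated human HepaRG liver cells in serum-free induction medium.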 The essentials: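 IL6R transcript level by qRT-PCR after 48 h chemical exposure (8-point, half-log, max 100 uM, 0.5% DMSO vehicle) of HepaRG cells in serum-free induction medium. Normalized to three housekeeping genes; curves fitted in both directions relative to DMSO.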

Read-out in experiment [5]: Potassium channel subfamily K member 1 (KCNK1), KCNK1 (gene 3775)
As to the kind of experiment: LTEA_HepaRG_KCNK1: Life Technologies and Expression Analysis (LTEA) Assay for Potassium channel subfamily K member 1 (KCNK1) using HepaRG (AID 2283511). Summed up: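 HepaRG, 48 h exposure, 8-pt half-log series top 100 uM, 0.5% DMSO vehicle, duplicates. Readout: KCNK1 transcript by qRT-PCR (Fluidigm array), housekeeping-normalized; bidirectional curve fit relative to DMSO baseline.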

Read-out in experiment [6]: Keratin 19 (KRT19), KRT19 (gene 3880)
Description: LTEA_HepaRG_KRT19: Life Technologies and Expression Analysis (LTEA) Assay for Keratin 19 (KRT19) using HepaRG (AID 2283512). The essentials: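 HepaRG, 48 h chemical exposure, 8-pt half-log CRC from 100 uM, 0.5% DMSO vehicle, duplicates. Readout: TaqMan qRT-PCR of KRT19 mRNA, housekeeping-normalized (ACTB/GAPDH/POLR2A). Bidirectional fit vs DMSO baseline.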

Read-out in experiment [7]: JUN Transcription Factor, JUN (gene 3725)
As to the kind of experiment: LTEA_HepaRG_JUN: Life Technologies and Expression Analysis (LTEA) Assay for JUN Transcription Factor using HepaRG (AID 2283513). The essentials: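 mRNA measured by TaqMan qRT-PCR after 48 h chemical exposure of HepaRG cultures; normalization to three housekeeping genes. Duplicate eight-point half-log curves from 100 uM in 0.5% DMSO; gain or loss fitted against DMSO baseline.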

Read-out in experiment [8]: Lipase C (LIPC), LIPC (gene 3990)
As to the kind of experiment: LTEA_HepaRG_LIPC: Life Technologies and Expression Analysis (LTEA) Assay for Lipase C (LIPC) using HepaRG (AID 2283514). The essentials: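 HepaRG, 48 h exposure, 8-pt half-log series from 100 uM in 0.5% DMSO, duplicates. Readout: LIPC mRNA by Fluidigm qRT-PCR, housekeeping-normalized (ACTB/GAPDH/POLR2A). Gain or loss fitted bidirectionally against DMSO baseline.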

Read-out in experiment [9]: Lipoprotein lipase (LPL), LPL (gene 4023)
Description: LTEA_HepaRG_LPL: Life Technologies and Expression Analysis (LTEA) Assay for Lipoprotein lipase (LPL) using HepaRG (AID 2283515). The essentials: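 HepaRG, 48 h exposure, 8-pt half-log dilutions from 100 uM, 0.5% DMSO vehicle, duplicates; qRT-PCR (Fluidigm array) of LPL mRNA vs housekeeping genes; bidirectional curve fit relative to DMSO baseline.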

Read-out in experiment [10]: MicroRNA 122 (MIR122), gene 406906
Description: LTEA_HepaRG_MIR122: Life Technologies and Expression Analysis (LTEA) Assay for MicroRNA 122 (MIR122) using HepaRG (AID 2283516). Further: the transcript read is the microRNA miR-122. The essentials: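 Expression measured by microfluidic qRT-PCR with three housekeeping genes for normalisation, after 48 h treatment of HepaRG cultures. Eight concentrations (top 100 uM, half-log steps, 0.5% DMSO vehicle) in duplicate; gain or loss fitted relative to vehicle.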

Read-out in experiment [11]: matrix metalloproteinase-10 (MMP10), MMP10 (gene 4319)
Description: LTEA_HepaRG_MMP10: Life Technologies and Expression Analysis (LTEA) Assay for matrix metalloproteinase-10 (MMP10) using HepaRG (AID 2283517). Summed up: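 Transcript levels come from Fluidigm qRT-PCR normalized to three housekeeping genes, with curves fitted bidirectionally against 0.5% DMSO. Human HepaRG cells were dosed for 48 hours at concentrations up to 100 uM.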

Read-out in experiment [12]: matrix metalloproteinase-3 (MMP3), MMP3 (gene 4314)
As to the kind of experiment: LTEA_HepaRG_MMP3: Life Technologies and Expression Analysis (LTEA) Assay for matrix metalloproteinase-3 (MMP3) using HepaRG (AID 2283519). The essentials:
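qRT-PCR read-out of MMP3 mRNA (normalised to three housekeeping genes) in HepaRG liver cells after 48 h chemical exposure; 8-point half-log series, top 100 uM, 0.5% DMSO vehicle. Bidirectional curve fitting against DMSO baseline.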

Read-out in experiment [13]: Paternally Expressed 10 (PEG10), PEG10 (gene 23089)
As to the kind of experiment: LTEA_HepaRG_PEG10: Life Technologies and Expression Analysis (LTEA) Assay for Paternally Expressed 10 (PEG10) using HepaRG (AID 2283520).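 On AC50: differentiated HepaRG human liver cells in serum-free induction medium with 0.5% DMSO; PEG10 transcript by qRT-PCR normalised to ACTB GAPDH and POLR2A.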 Summed up:
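PEG10 transcript measured by Fluidigm qRT-PCR, normalized to three housekeeping genes, in HepaRG cells treated 48 h (highest 100 uM, half-log steps, 0.5% DMSO vehicle). Cells plated 48 h before switching to serum-free induction medium.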

Read-out in experiment [14]: Nuclear factor NF-kappa-B p105 subunit (Homo sapiens) (UniProt P19838)
As to the kind of experiment: LTEA_HepaRG_NFKB1: Life Technologies and Expression Analysis (LTEA) Assay for Nuclear Factor Kappa B Subunit 1 (NFKB1) using HepaRG (AID 2283521).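 On outcome: differentiated human HepaRG liver cells in serum-free induction medium; TaqMan qRT-PCR transcript normalised to ACTB GAPDH and POLR2A housekeeping genes.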 The essentials:
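Human HepaRG cells receive eight half-log concentrations, highest 100 uM, for 48 h. NFKB1 expression is then quantified by qRT-PCR and analysed for up- or down-regulation relative to 0.5% DMSO vehicle.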

Read-out in experiment [15]: Protein phosphatase 2A (PPP2R4), PTPA (gene 5524)
As to the kind of experiment: LTEA_HepaRG_PPP2R4: Life Technologies and Expression Analysis (LTEA) Assay for Protein phosphatase 2A (PPP2R4) using HepaRG (AID 2283522). Summed up: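 Expression was quantified by Fluidigm qRT-PCR normalised to three housekeeping genes after 48 h treatment. Human HepaRG cells received an 8-point series from 100 µM downward by half-logs, in duplicate with 0.5% DMSO vehicle and 1 mM phenobarbital as induction control.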

Read-out in experiment [16]: solute carrier (SLC22A1), SLC22A1 (gene 6580)
Description: LTEA_HepaRG_SLC22A1: Life Technologies and Expression Analysis (LTEA) Assay for solute carrier (SLC22A1) using HepaRG (AID 2283524).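 On AC50: differentiated human HepaRG liver cells in serum-free induction medium.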 The essentials:
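qRT-PCR readout (TaqMan, Fluidigm arrays) of SLC22A1 transcript, normalized to three housekeeping genes; bidirectional curve fit relative to 0.5% DMSO vehicle. Differentiated human HepaRG cells, 48 h chemical exposure, top concentration 100 uM, half-log steps, eight points.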

Read-out in experiment [17]: Pyruvate Dehydrogenase Kinase 4 (PDK4), PDK4 (gene 5166)
Description: LTEA_HepaRG_PDK4: Life Technologies and Expression Analysis (LTEA) Assay for Pyruvate Dehydrogenase Kinase 4 (PDK4) using HepaRG (AID 2283525). The essentials: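 HepaRG (human liver line), 48 h chemical exposure, 8-pt half-log CRC top 100 uM, 0.5% DMSO vehicle, duplicates. Readout: TaqMan qRT-PCR of PDK4 mRNA, housekeeping-normalized; gain/loss fit relative to DMSO baseline.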

Read-out in a further experiment: MYC, MYC (gene 4609)
As to the kind of experiment: LTEA_HepaRG_MYC: Life Technologies and Expression Analysis (LTEA) Assay for MYC using HepaRG (AID 2283518). The essentials:
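qRT-PCR read-out of MYC transcript (Fluidigm TaqMan, housekeeping-normalized) after 48 h chemical exposure of HepaRG cells; eight concentrations, top 100 uM, half-log steps. Bidirectional curve fitting against 0.5% DMSO vehicle baseline.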

Read-out in experiment [18]: Phosphatase and tensin (PTEN), PTEN (gene 5728)
As to the kind of experiment: LTEA_HepaRG_PTEN: Life Technologies and Expression Analysis (LTEA) Assay for Phosphatase and tensin (PTEN) using HepaRG (AID 2283523). The essentials: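 HepaRG, 48 h exposure, 8-pt half-log series from 100 uM top, 0.5% DMSO vehicle, duplicates. Readout: Fluidigm qRT-PCR of PTEN transcript; housekeeping normalization (ACTB, GAPDH, POLR2A). Gain or loss fitted relative to DMSO baseline.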

Activity calls are given as the source filed them. How the source made its calls: active means hit-call score of the fitted dose curve at least 0.9, where 1 is the maximum; inactive means score below 0.9.

Nuclear factor NF-kappa-B p105 subunit (Homo sapiens), sequence (P19838 whole entry, looked up): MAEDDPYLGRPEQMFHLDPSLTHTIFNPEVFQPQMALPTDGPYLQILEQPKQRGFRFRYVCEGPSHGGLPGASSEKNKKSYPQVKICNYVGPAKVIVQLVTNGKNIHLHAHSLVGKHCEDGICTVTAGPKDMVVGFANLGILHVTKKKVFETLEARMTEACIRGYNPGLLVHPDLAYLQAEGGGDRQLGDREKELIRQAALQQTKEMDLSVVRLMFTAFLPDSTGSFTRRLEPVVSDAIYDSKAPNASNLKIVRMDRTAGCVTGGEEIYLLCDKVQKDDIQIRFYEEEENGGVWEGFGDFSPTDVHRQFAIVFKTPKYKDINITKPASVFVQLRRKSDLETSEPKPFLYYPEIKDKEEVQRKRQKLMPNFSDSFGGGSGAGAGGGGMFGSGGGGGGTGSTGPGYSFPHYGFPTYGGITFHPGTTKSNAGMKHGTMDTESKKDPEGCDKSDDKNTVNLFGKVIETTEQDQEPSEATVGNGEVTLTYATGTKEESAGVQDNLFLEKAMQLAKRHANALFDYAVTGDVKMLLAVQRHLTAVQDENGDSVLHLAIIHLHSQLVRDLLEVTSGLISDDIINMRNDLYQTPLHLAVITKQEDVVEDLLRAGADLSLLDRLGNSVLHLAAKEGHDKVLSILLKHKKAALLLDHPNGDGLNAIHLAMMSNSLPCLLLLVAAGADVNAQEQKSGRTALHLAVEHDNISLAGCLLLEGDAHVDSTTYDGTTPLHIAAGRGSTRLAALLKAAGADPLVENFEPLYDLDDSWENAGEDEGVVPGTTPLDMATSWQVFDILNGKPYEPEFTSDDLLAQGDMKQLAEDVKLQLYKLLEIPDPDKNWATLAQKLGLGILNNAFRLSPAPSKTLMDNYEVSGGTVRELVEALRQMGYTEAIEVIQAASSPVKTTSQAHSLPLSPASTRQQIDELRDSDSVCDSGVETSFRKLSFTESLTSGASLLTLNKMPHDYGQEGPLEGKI

What is called AC50 is the concentration giving half of the maximal activity seen. For `Cc1c2ccccc2c(C)c2c1ccc1ccccc12`, the AC50 was 82.1 µM (active) in experiment [1]; 70.3 µM (active) in [2]; 83 µM (active) in experiment [3]; 13.5 µM (active) in experiment [4]; 13.3 µM (active) in experiment [6]; 30.6 µM (active) in experiment [8]. Also, the AC50 is 82.5 µM (active) in [9]; 66 µM (active) in experiment [10]; 79.5 µM (active) in [11]; 11.8 µM (active) in [12]; 28.5 µM (active) in experiment [13]; 41.2 µM (active) in experiment [16]. Besides, the AC50 in experiment [17] is 56.6 µM (active). The molecule was called inactive in [5], in experiment [7], in experiment [14] and in experiment [15].

`CC/C(=C(/CC)c1ccc(O)cc1)c1ccc(O)cc1`: the outcome in experiment [1] is “inactive”; in experiment [5], “inactive”; in experiment [8], “inactive”; in experiment [10], “inactive”; with MYC, MYC (gene 4609) it was “inactive”. For the same molecule, the concentration at half-maximal activity (AC50) in experiment [2] was 66.6 µM (active); in experiment [3] it was 93 µM (active); in experiment [4], 78.5 µM (active); in [6], 9.92 µM (active); in experiment [7] it was 79.2 µM (active); in experiment [9], 83.9 µM (active). The AC50 in [11] is 86.9 µM (active); in experiment [13] it was 67.1 µM (active); in [15], 85.4 µM (active); in [18], 93.8 µM (active); in experiment [16], 75.7 µM (active); in [17], 80.1 µM (active).

Take `CCCCCCCCCC(=O)O`: the molecule was called inactive in [1], in experiment [2], in [3], in experiment [4], in experiment [5] and in experiment [6]. Further, the molecule was called inactive in experiment [7], in experiment [8], in experiment [9], in [10], in experiment [11] and in [12]. Further, the molecule was called inactive in experiment [13], in experiment [14], in [15], in experiment [18], in experiment [16] and in experiment [17].

With `CCCCCCCCCCCC[N+](C)(C)C`, the half-maximal activity concentration (AC50) in experiment [1] was 76.4 µM (active); in [2] it was 84.2 µM (active); in experiment [3] it was 77.8 µM (active); in experiment [5], 64.7 µM (active); in experiment [6], 50 µM (active); in experiment [7], 82.8 µM (active). Besides, the AC50 in [8] was 89.2 µM (active); in [9], 82 µM (active); in experiment [11] it was 82.4 µM (active); in experiment [13], 33.8 µM (active); in [16], 91 µM (active); in experiment [17] it was 75.6 µM (active). In addition, the outcome in [4], in experiment [14], in [15] and in experiment [18] was inactive.

As to `CN(C[C@@H](CC[N+]12CCC(C3CCCCC3)(CC1)CC2)c1ccc(Cl)c(Cl)c1)C(=O)c1cc(C(F)(F)F)cc(C(F)(F)F)c1`, the AC50 is 12.2 µM (active) in experiment [1]; 13.9 µM (active) in experiment [2]; 75.6 µM (active) in experiment [3]; 78 µM (active) in [4]; 15.8 µM (active) in [5]; 88.5 µM (active) in [7]. Also, the concentration at half-maximal activity (AC50) in experiment [8] was 15.8 µM (active); in [9] it was 36 µM (active); in experiment [11], 9.43 µM (active); with MYC, MYC (gene 4609) it was 87.2 µM (active); in experiment [13], 28.7 µM (active); in experiment [14], 89.7 µM (active). Further, the AC50 is 76.2 µM (active) in [15], 71.1 µM (active) in experiment [18], 22.4 µM (active) in experiment [16] and 82.4 µM (active) in experiment [17]. Besides, the call in experiment [12] was inactive.

As for `O=CCCCC=O`, the outcome in experiment [1], in experiment [2], in experiment [3], in [4], in experiment [5] and in experiment [6] was inactive. For the same molecule, the molecule was classed as inactive in [7], in experiment [8], in experiment [9], in experiment [11], in [12] and in experiment [13]. The molecule was classed as inactive in [14], in experiment [15], in experiment [18], in [16] and in [17].

(Values after PubChem BioAssay (EPA / NIEHS).)
